Laboratory results: PubChem BioAssay (Tox21)
Values joined by “and” are separate entries in the source; they are usually repeats but may differ in a detail not shown here. Equal values may be shown once. Records with an inconclusive call do not appear. Entries that show only a call come without a potency. Active and inactive are the calls of the source. Calls come from the whole dose curve; as a rule, active = well fitted cell-killing curve with a large enough effect in the repeat runs; inconclusive = weak or mixed curves, or effect the other way; inactive = flat fitted curve, though single readings scatter.

Experiment: cAMP Responsive Elements (CRE) small molecule agonists, cell-based qHTS assay: qHTS cell viability counter screen (AID 2060914);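 note: viability read after 3 h of compound exposure; nearly all actives have a fitted effect of over 50% in size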
Settings: CRE-bla HEK293T viability, CellTiter-Glo luminescence, 5 h; series mostly up to 92.4 µM
Description: National Center for Advancing Translational Sciences [NCATS]
Division of Preclinical Innovation [DPI]
U.S. Environmental Protection Agency [EPA]
National Institutes of Environmental Health Sciences [NIEHS]
National Toxicology Program [NTP]
U.S. Food and Drug Administration [FDA]
CREB (cyclic-AMP Responsive Element Binding Protein) is a cellular transcription factor. It binds to certain DNA sequences called cAMP Responsive Elements (CRE) and regulates the transcription of the genes. […] This cell line can be used to find agonists/antagonists of the cyclic AMP signaling pathway. The activation of the report gene under culture conditions can be detected by fluorescence intensity. This cell line has been used to screen the Tox21 10K compound library to identify agonists that induce oxidative stress. The cytotoxicity of the Tox21 compound library against the CRE-bla cell line was tested in parallel by measuring the cell viability using CellTiter-Glo assay (Promega, Madison, WI) in the same wells.
Tox21 Assay Protocol Summary:
CRE-bla Hek 293T cells were suspended in assay medium (DMEM containing 10% dialyzed FBS, 0.1 mM NEAA, 1 mM sodium pyruvate and 25 mM HEPES) and dispensed at 2,000 cells/5 uL /well into 1536-well black wall/clear bottom plates using a Multidrop Combi (ThermoFisher Scientific, Waltham, MA) dispenser. After the assay plates were incubated at 37 C/5% CO2 for 18 hrs, 23 nL of compounds dissolved in DMSO, positive controls or DMSO only was transferred to the assay plate by a pintool workstation (Kalypsys, San Diego, CA). After the plates were incubated at 37 C/5% CO2 for 3 hrs, 1 uL of LiveBLAzer B/G FRET substrate (Invitrogen, Carlsbad, CA) was added to each well using Bioraptr Flying Reagent Dispenser (FRD, Aurora Discovery, San Diego, CA). The plates were incubated at room temperature for 2 h, then fluorescence intensities were measured using an Envision plate reader (PerkinElmer, Shelton, CT) at Excitation 405nm, Emission 460nm and 530nm. The % activity was determined from the ratio of 460nm/530nm. For cell viability readout that measures cytotoxicity, 4 uL /well of CellTiter-Glo reagent was added into the assay plates using Bioraptr FRD. After 30 min incubation at room temperature, the luminescence intensity in the assay plates was measured using a ViewLux (PerkinElmer, Shelton, CT) plate reader.
Potency is the fitted concentration of half-maximal effect.

Row | Compound | Potency
1 | C[Si](C)(CCCN)O[Si](C)(C)CCCN | inactive
2 | CN1CC(=O)N/C1=N/C(=O)Nc1cccc(Cl)c1 | inactive
3 | O=C(Cl)c1c(Cl)cccc1Cl | inactive
4 | N#C/C(=C1/SC[C@@H](c2ccc(Cl)cc2Cl)S1)n1ccnc1 | inactive
5 | OC[C@@H](O)[C@@H](O[C@@H]1O[C@H](CO)[C@H](O)[C@H](O)[C@H]1O)[C@H](O)[C@@H](O)CO | inactive
6 | CCCCCCCCCCC=CC1CC(=O)OC1=O (stereo not given) | inactive
7 | CCc1oc2ccccc2c1C(=O)c1cc(Br)c(O)c(Br)c1 | inactive
8 | OC[C@@H](O)[C@@H](O)[C@H](O)[C@H](O)CO | inactive
9 | O=C1CCCCC1C1CCCCC1 (stereo not given) | inactive
10 | CC(C)(O)C(=O)O | inactive
11 | CCCCOCCOC(=O)c1cccnc1 | inactive
12 | CC(C)(CO)[C@@H](O)C(=O)NCCC(=O)O | inactive
13 | CCOC(/C=C(\C)CCC=C(C)C)OCC | inactive
14 | OCC1CC2CC1C1CCC(CO)C21 (stereo not given) | inactive
15 | C[C@@H]1C[C@H]2[C@@H]3CCC4=CC(=O)C=C[C@]4(C)[C@@]3(F)[C@@H](O)C[C@]2(C)[C@H]1C(=O)CO | inactive
16 | O=c1[nH]cc(F)c(=O)[nH]1 | inactive
17 | CCCCC/C=C\C/C=C\CCCCCCCC(=O)O | inactive
18 | C[Si](C)(C)Cl | inactive
19 | c1ccsc1 | inactive
20 | Nc1ccc2cc(S(=O)(=O)O)cc(O)c2c1N=Nc1ccccc1C(F)(F)F | inactive

Row | Compound | Potency
21 | Cc1ccccc1OCC1CO1 (stereo not given) | inactive
22 | O=S(=O)(O)c1ccccc1 | inactive
23 | CC(=O)c1ccc2c(c1)Cc1ccccc1-2 | inactive
24 | O=C(c1ccc(O)cc1)c1ccc(O)cc1O | inactive
25 | CCCC(CCC)(C(=O)OCC)C(=O)OCC | inactive
26 | Nc1nc(=S)c2[nH]cnc2[nH]1 | inactive
27 | CNC(=O)N(c1ccccc1)c1ccccc1 | inactive
28 | CC(=O)CC(=O)Nc1ccccc1 | inactive
29 | O=C(O)CC(O)C(=O)O (stereo not given) | inactive
30 | COc1ccc(COC(C)=O)cc1 | inactive
31 | CC(=O)[C@H]1CC[C@H]2[C@@H]3CC=C4C[C@@H](O)CC[C@]4(C)[C@H]3CC[C@]12C | inactive
32 | CC(C)(C)CC(C)(C)c1ccc(OCCOCC[N+](C)(C)Cc2ccccc2)cc1 | 54.4 µM (active) and 29.8 µM (active)
33 | CC(COc1ccc(C(C)(C)C)cc1)OS(=O)OCCCl (stereo not given) | inactive
34 | O=C(O)c1ccccc1C(=O)OCc1ccccc1 | inactive
35 | O=S(=O)(O)c1ccc(O)cc1 | inactive
36 | O=S(=O)(O)c1ccc(Cl)cc1 | inactive
37 | O=C1C(c2[nH]c3ccc(S(=O)(=O)O)cc3c2O)=Nc2ccc(S(=O)(=O)O)cc21 | inactive
38 | COC(=O)Nc1nc2ccc(C(=O)C3CC3)cc2[nH]1 | inactive
39 | CC(O)CC(C)(C)O (stereo not given) | inactive
40 | Cc1ccc(Cl)cc1 | inactive
